About 240 (0.12%) of roughly 200,000 compounds were called active. No stated cut-off is given here; in the data, active means inhibition above about 50%; inactive means the rest. This excerpt belongs to a sample that is enriched for actives.

The assay has as its system glucose-6-phosphate dehydrogenase [Leuconostoc mesenteroides]. Nature of the assay: L. mesenteroides G6PDH inhibitors, counter-screen for G6PDH-coupled screening assays, biochemical, Leuconostoc mesenteroides enzyme (AID 1020). The settings on record: Purified L. mesenteroides G6PDH, diaphorase/resazurin coupled fluorescence, 45 min; at 5 µM; stronger effect = higher value.
For `O=C(Nn1cnnc1)c1ccc([N+](=O)[O-])cc1`, the inhibition is 6% (inactive). The same measure for `Cc1cccc(-n2c(SCC(N)=O)nc3c(c2=O)C2(CCCCC2)Cc2ccccc2-3)c1`: 7.9% (inactive). The same measure for `Cc1ccnc2nc(C(=O)Nc3nnc(-c4ccccc4)o3)nn12`: 4.6% (inactive). The same measure for `COC(=O)CC(=O)N1CCN(c2ccc(Cl)c(Cl)c2)CC1`: -3.9% (inactive); for `C=CCN(CC=C)S(=O)(=O)c1ccc(C(=O)Nc2nc3c(s2)CCc2ccccc2-3)cc1`: 8.4% (inactive). As for `CN(C(=O)CSc1nncc2ccccc12)C1CCCCC1`, the inhibition is -2.2% (inactive). Regarding `Cc1ccc(Nc2nnc(SCC(=O)c3cc4ccccc4o3)s2)cc1C`, the inhibition was -1.5% (inactive). The same measure for `O=C(/C=C/c1ccc(Cl)c([N+](=O)[O-])c1)c1cccnc1`: 0.4% (inactive). The same measure for `Cc1ccc(-c2nc(C)sc2CC(=O)OCC(=O)Nc2c(F)cccc2F)cc1`: -6.1% (inactive); for `CCC1CCCCN1C(=S)Nc1ccc(SC(F)F)cc1` (stereo not given): -14.7% (inactive). With `O=C(Nc1ccc(Cl)cc1)C1c2cccc[n+]2CC(=O)N1Cc1ccc2c(c1)OCO2` (stereo not given), the inhibition was 10.2% (inactive). Take `Cc1ccc(-c2cc(N)on2)cc1`: the inhibition was 4.2% (inactive). The same measure for `CCOC(=O)c1ccc[n+](CC(=O)Nc2ccccc2OC(F)F)c1`: 6.3% (inactive).

On to `O=C(c1snnc1-c1ccccc1)N1CCOCC1`, for which the inhibition is -2.4% (inactive). As for `CC(C(=O)N=Nc1c(O)n(C)c2ccc(Br)cc12)n1cnc2ccccc2c1=O` (stereo not given), the figure is -0.8% (inactive); as for `CCOc1ccc(C(c2c(C)[nH][nH]c2=O)c2c(C)[nH][nH]c2=O)cc1OCC`, 12.1% (inactive); as for `Cn1c(N)c(C(=O)COC(=O)c2ccccc2NCc2ccco2)c(=O)n(C)c1=O`, 0.8% (inactive).

For the molecule `Cc1cccc(NC(=S)NCCN(C2CCCCC2)C2CCCC2)c1`, the inhibition was 3.8% (inactive). As for `CC(C)(C)NC(=O)CN(C(=O)c1csnn1)c1ccccc1-c1ccccc1`, the figure is 9.8% (inactive); as for `COCC(C)n1c(C)cc(C(=O)CSc2cc(C)c3ccccc3n2)c1C` (stereo not given), -2.6% (inactive). For `O=C(NC(=S)NC1CCSC1=O)c1ccccc1F` (stereo not given), the inhibition is 13.8% (inactive). On to `Clc1ccc2nc(CSc3ccccc3)cn2c1`, for which the inhibition is 5% (inactive). The same measure for `O=C(NCCN1CCOCC1)c1c(F)c(F)c(F)c(F)c1F`: -12.4% (inactive); for `Cc1ccccc1NC(=S)NNC(=O)c1cccc(Br)c1`: 1.2% (inactive); for `CC(C)(C)N(CC#CCC(O)(c1ccccc1)C1CCCC1)CCO` (stereo not given): 13.4% (inactive). The same measure for `COc1cccc(CC(=O)N2CCCC(CCC(=O)N3CCN(c4ccccn4)CC3)C2)c1` (stereo not given): 2.5% (inactive).

As for `CC(C)N(Cc1ccccc1)C(=S)Nc1ccc(OC(F)F)cc1`, the inhibition is 0.3% (inactive). As for `CCOc1ccc(C(=O)Nc2cccc(-c3ccc4nncn4n3)c2)cc1`, the figure is 2.6% (inactive); as for `COc1cccc(NC(=O)c2ccc3c(SCC(=O)O)c4c(nc3c2)CCCC4)c1`, 6% (inactive).

In the case of `CC1=C/C(=N\S(=O)(=O)c2ccccc2)C(C(C)C)=CC1=O`, the inhibition is 1.5% (inactive). For the molecule `COC(=O)c1c(NC(=O)COC(=O)[C@@H](NS(=O)(=O)c2ccccc2)C(C)C)sc2c1CCC2`, the inhibition was -20.8% (inactive).

`O=C(COC(=O)c1cc2c(s1)CCCC2)NCc1ccccc1Cl`: the inhibition is -30.3% (inactive). The same measure for `Cc1ccc(SCCC(=O)Nc2cc(C)on2)cc1`: 6.5% (inactive); for `CC(/C=C/c1ccccc1)=N\NC(=O)C1CC1(C)c1ccccc1` (stereo not given): 5.3% (inactive); for `CCOC(=O)c1c(C)[nH]c2c1-c1ccccc1C(=O)C2=O`: 55.3% (active).

As for `Cc1ccc(C)c(-n2ccnc2SCC(N)=O)c1`, the inhibition is 13.8% (inactive). Take `CCOC(=O)c1cnc2[nH]c3ccccc3n2c1=O`: the inhibition was 5% (inactive). In the case of `CSc1ccc(CNCCN2CCOCC2)cc1`, the inhibition was 11% (inactive). The same measure for `COc1ccc(Cl)cc1NC(=O)CNc1ccccc1F`: -1.9% (inactive); for `CCOC(=O)/C(N=Nc1cc(C(=O)O)cc(C(=O)O)c1)=C(\O)CCl`: -9.1% (inactive); for `CC(Cc1cccs1)NC(=O)c1cccc(Cl)c1` (stereo not given): 7% (inactive).

Turning to `CCOC(=O)c1c(C)[nH]c(=S)c(C#N)c1-c1ccccc1`, the inhibition was -20.7% (inactive). The same measure for `C/C(=N\NC(=O)CNC(=O)C(c1ccccc1)c1ccccc1)c1ccc(C)cc1`: 11.2% (inactive); for `CN1CCN(CC#CCC2(O)c3ccccc3-c3ccccc32)CC1`: 4.1% (inactive). The same measure for `CCOC(=O)C1=C(c2ccc(OC)cc2)C(=O)c2ccccc2C1=O`: 31.9% (inactive). As for `Cc1nc2ccccc2nc(C)c1=NOCc1ccc(Cl)cc1Cl`, the figure is -13.7% (inactive); as for `CCOC(=O)CNC(=O)/C=C/c1c(Cl)cccc1Cl`, 1.5% (inactive). In the case of `CN(CC(=O)Nc1ccccc1[N+](=O)[O-])Cc1ccc(Br)cc1`, the inhibition was -0.3% (inactive). Turning to `CCc1ccc(N2CC(O)=C(c3nc4ccccc4c(=O)[nH]3)C2=N)cc1`, the inhibition is 16.2% (inactive). As for `CCC(C)NCC(=O)Nc1ccc([N+](=O)[O-])cc1C(=O)Nc1ccccc1F` (stereo not given), the figure is 4.8% (inactive); as for `CCCCn1c(O)c(N=NC(=O)Cn2c(C(F)(F)F)nc3ccccc32)c2ccccc21`, 7.1% (inactive). Consider `O=C(c1cn2ccccc2n1)N1CCc2c([nH]c3ccccc23)C1c1ccccn1` (stereo not given), for which the inhibition was 16.7% (inactive).

With `Cc1cccc(-c2nc3ccccc3c(=O)n2NC(=O)Cc2ccc(Cl)cc2)c1`, the inhibition is 12.9% (inactive). Consider `C/C(Cc1ccccc1)=N\NC(=O)CNC(=O)c1cccc(Br)c1`, for which the inhibition is 8.4% (inactive). As to `Cn1c(=O)c2c(ncn2CC(=O)N/N=C/c2cn[nH]c2-c2ccc(F)cc2)n(C)c1=O`, the inhibition was -4.7% (inactive). As for `CCC(=O)Nc1sc(C(=O)Nc2ccccc2)c(C)c1C(=O)OC`, the inhibition was 7.8% (inactive).

As for `COC(=O)Cc1ccc(NC(=S)NCc2ccccc2)cc1`, the inhibition was 12.1% (inactive). With `O=C(COC(=O)C1CC2C=CC1C2)Nc1ccccc1` (stereo not given), the inhibition is 5.8% (inactive).

On to `O=C(CC1NCCNC1=O)Nc1cc(Cl)cc(Cl)c1` (stereo not given), for which the inhibition is -3.6% (inactive).

In the case of `COc1cc(NC(=O)c2cccnc2SC)cc(OC)c1`, the inhibition is 5.3% (inactive). As to `CCN(CC)C(=O)Cn1cc(S(=O)(=O)CC(=O)NCc2ccc3c(c2)OCO3)c2ccccc21`, the inhibition is 2.6% (inactive).

On to `O=c1c2c(ncn1Cc1ccccc1)nc1n2CCC1`, for which the inhibition is 10.7% (inactive).

Turning to `COc1ccc2c(c1)c(=O)c(C(=O)c1ccc(Cl)cc1)cn2CC(=O)Nc1ccc(F)cc1`, the inhibition is -1.7% (inactive). `CCOC(=O)C(C)Oc1cccc2c(=O)n(CC(=O)NCCc3ccc(OC)c(OC)c3)ccc12` (stereo not given): the inhibition was 12.1% (inactive). For the molecule `O=C(N/N=C/c1sc(N2CCCCC2)nc1-c1cccs1)c1cccnc1`, the inhibition is 0.4% (inactive). The same measure for `CCCc1cc(=O)[nH]c(SCC(=O)N2CCN(S(=O)(=O)c3ccc(C)cc3C)CC2)n1`: 2.8% (inactive); for `Cc1ccc(C2=NN(C(=O)CSc3nc(N)cc(N)n3)C(c3ccco3)C2)cc1` (stereo not given): -0.7% (inactive). With `COc1ccc([C@H]2[C@H](C(C)=O)N3N=Cc4ccccc4C3C23C(=O)OC(C)(C)OC3=O)cc1` (stereo not given in full), the inhibition is 4% (inactive).

Turning to `O=C1NC(c2ccccc2)CCC1(Cl)Cl` (stereo not given), the inhibition is -1% (inactive).

On to `O=C1c2cccc3c([N+](=O)[O-])ccc(c23)C(=O)N1CC1CCCO1` (stereo not given), for which the inhibition is 0.7% (inactive). `Cc1cc(NS(=O)(=O)c2ccc(NC(=S)NC(=O)c3ccc(F)cc3Cl)cc2)no1`: the inhibition is 7.4% (inactive). The same measure for `CCOC(=O)c1oc2c(CN3CCN(C)CC3)c(O)ccc2c(=O)c1-c1ccc(Br)cc1`: -12.6% (inactive); for `O=C(CSc1ccc(-c2ccco2)nn1)NCc1ccc2c(c1)OCO2`: 6.1% (inactive). Regarding `S=c1[nH]nc(-c2ccco2)n1/N=C/c1ccc(Br)s1`, the inhibition was 8.8% (inactive). As for `CS(=O)(=O)c1ccc2nc(NC(=O)c3ccc(Cl)nc3)sc2c1`, the figure is -4.6% (inactive); as for `Cc1ccccc1C(=O)OC1OC(=O)C(Cl)=C1Nc1ccccc1` (stereo not given), 2.3% (inactive); as for `Cc1c(Br)c([N+](=O)[O-])nn1CC(=O)Nc1sc2c(c1C(=O)OC(C)C)CCC(C)C2` (stereo not given), -7.9% (inactive). As for `O=c1[nH]c2ccccc2n2c(-c3ccccc3)nnc12`, the figure is 50% (active); as for `Nc1ncnc(Nc2cccc(Cl)c2Cl)n1`, 15% (inactive); as for `Cc1onc(-c2ccccc2)c1C(=O)N1CCOCC1`, 17.6% (inactive).

On to `O=C(N/N=C/c1ccco1)c1ccc(C(=O)N/N=C/c2ccco2)o1`, for which the inhibition was 2.5% (inactive). As for `COc1ccccc1N=Cc1c(O)c2ccccc2oc1=O`, the figure is 2.9% (inactive). As for `Cc1oc2c(c1C(=O)N1CCOCC1)C(=O)c1ccccc1C2=O`, the figure is 57.7% (active); as for `OCCC1CN(Cc2cccn2-c2nccs2)CCN1CCc1ccccc1` (stereo not given), 12.9% (inactive); as for `Cc1ccc(S(=O)(=O)N(CC(=O)Nc2cccc([N+](=O)[O-])c2)Cc2ccc(Cl)cc2)cc1`, -21.7% (inactive). In the case of `N#Cc1ncc(C(F)(F)F)cc1Oc1cccnc1`, the inhibition is 1.5% (inactive). Turning to `O=C(O)/C=C/c1cn(Cc2ccccc2)nc1-c1cccs1`, the inhibition is 2% (inactive). As for `CC1CCCCN1C(=S)NCc1ccccc1` (stereo not given), the figure is -13% (inactive); as for `O=C(NC1CCCC1)C(c1ccc(N2CCOCC2)cc1)N(C(=O)c1ccco1)c1ccccc1F` (stereo not given), 14.1% (inactive). As for `CSc1ncccc1C(=O)N1CCCC(CCC(=O)NCc2ccccc2F)C1` (stereo not given), the figure is 8.1% (inactive); as for `O=[N+]([O-])c1cccc(-c2nnc3c4ccccc4c4ccccc4n23)c1`, 9.1% (inactive). Consider `CCc1nc(C)cn1S(=O)(=O)c1cc([N+](=O)[O-])ccc1Cl`, for which the inhibition was 6.7% (inactive).

Turning to `S=c1[nH]ccn1-c1ccc(Cl)cc1`, the inhibition was 1.9% (inactive). As for `CSc1c(SCc2ccccc2)cnn(Cc2ccccc2)c1=O`, the figure is 5.1% (inactive); as for `CCC1(CC)NC(=O)N(Cc2nc3ccccc3s2)C1=O`, 10.3% (inactive).

The values above are taken from PubChem BioAssay AID1020 (Sanford-Burnham Center for Chemical Genomics, 2008).
